GLP1R inv ag: qHTS of GLP-1 Receptor Inverse Agonists (Inhibition Mode); HEK293 GLP-1R CRE-luciferase, luminescence, 24 h; GLP-1R form is constitutively active; Potency, µM (doses to about 38.3 µM), for inactives: top-dose activity change, negative = inhibition, actives largely listed as inhibitors; Glucagon-like peptide 1 receptor (Homo sapiens), P43220; actives 1.6% (n = 410,000); further: potency means the concentration at half of the fitted maximal effect; on the % scale 0 is the no-effect control and ±100 the full control effect; nearly all actives have a fitted effect of over 55% in size
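qHTS in 1536-well format: reporter HEK293 cells expressing constitutive GLP-1R activity in DMEM + 10% Nu serum, 24 hr with compounds at 37 deg C, luminescence read after 12 min with detection reagent.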
TRPML1 agonist: qHTS for Agonists of the Human Mucolipin Transient Receptor Potential 1 (TRPML1); actives 0.12% (n = 410,000); Mucolipin-1 (Homo sapiens), Q9GZU1; activation, % (concentration not given with the values); TRPML1-expressing cells, Ca2+ dye fluorescence, FDSS; AID 624414, 2012; in the data active means activation above about 50%; inconclusive means mostly about 30% to 49%; further: 0% is about no effect
Target sequence (Q9GZU1 whole entry, looked up): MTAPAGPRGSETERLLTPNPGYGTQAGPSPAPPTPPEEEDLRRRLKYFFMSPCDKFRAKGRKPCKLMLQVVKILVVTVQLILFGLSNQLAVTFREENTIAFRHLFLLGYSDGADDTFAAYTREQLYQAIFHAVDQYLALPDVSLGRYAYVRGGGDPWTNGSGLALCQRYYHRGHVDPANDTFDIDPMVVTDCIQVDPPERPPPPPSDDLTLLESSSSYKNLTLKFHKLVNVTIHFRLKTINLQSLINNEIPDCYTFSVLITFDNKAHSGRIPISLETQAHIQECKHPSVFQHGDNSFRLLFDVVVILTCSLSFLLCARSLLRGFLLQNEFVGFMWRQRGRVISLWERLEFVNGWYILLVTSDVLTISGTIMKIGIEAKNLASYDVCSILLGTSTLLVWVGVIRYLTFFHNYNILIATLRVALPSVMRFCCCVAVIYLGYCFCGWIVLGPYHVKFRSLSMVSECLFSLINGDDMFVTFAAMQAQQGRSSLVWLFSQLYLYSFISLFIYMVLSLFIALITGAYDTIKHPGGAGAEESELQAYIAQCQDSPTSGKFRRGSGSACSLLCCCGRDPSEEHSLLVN
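TRPML1-DL cells, Tet-induced overnight (~16 h, 37 degrees C), loaded 45-90 min at room temperature with Ca8 no-wash calcium dye plus quencher. FDSS fluorescence: 10 s baseline, compound pin-transfer, 110 s agonist read, then EC80 54-4 (4uM final) and 110 s antagonist read.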
GLP1R cytotox: qHTS of GLP-1 Receptor Inverse Agonists: Cytotox Screen. HEK293 cAMP-luciferase reporter cells, luminescence, 24 h. Potency, µM (doses to about 38.3 µM), for the others: top-dose activity change, negative = inhibition, hits mostly inhibitors. actives 0.13% (n = 410,000);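 further: loss of luciferase light is scored as toxicity; potency means the concentration at half of the fitted maximal effect; on the % scale 0 is the no-effect control and ±100 the full control effect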
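Compound-treated cells are incubated 24 hr at 37 deg C under 5% CO2 after a 12 hour attachment period, then luciferase detection reagent is added and luminescence is measured following 12 min at room temperature; lowered signal indicates toxicity.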
TRPML1 inh: qHTS for Inhibitors of the Human Mucolipin Transient Receptor Potential 1 (TRPML1); actives 0.02% (n = 390,000); Mucolipin-1 (Homo sapiens), Q9GZU1; TRPML1-inducible cells, Ca2+ dye fluorescence, FDSS; hits give low values; inhibition of EC80 agonist-evoked calcium signal; activity change, negative = inhibition, % (concentration not given with the values); in the data active means activity change below about -50%; inconclusive means between about -30% and that limit;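 further: stimulus is agonist 54-4 at its EC80 concentration; on the % scale 0 is the no-effect control and ±100 the full control effect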
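Tet-induced TRPML1-DL cells loaded with Ca8 no-wash calcium dye were read kinetically on FDSS. Compound addition was followed by EC80 agonist 54-4 (4 uM final); inhibition was read over 110 s.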
GLP-1R agonist: qHTS of GLP-1 Receptor Agonists. Glucagon-like peptide 1 receptor (Homo sapiens), P43220. actives 0.007% (n = 380,000). Potency, µM (titrated, usually from 45.6 µM), for inactives: top-dose activation, hits mostly activators. HEK293 GLP-1R CRE-luciferase, luminescence, 4-6 h; cells express a hypersensitive GLP-1R form. AID 624172, 2012; further: potency means the concentration at half of the fitted maximal effect; % of control where 0% means no effect
* marks the source's active call; other numbers are inactive results. In the library only some 1.8% were active in any assay of this set; here they are far more common. Unless noted, the call rests on the fitted dose curve; in most records, active means well fitted curve in the direction sought with a large enough effect; inconclusive means small, poorly fitted or top-dose-only effect, or another doubt; inactive means no such curve, though single readings can be large; an effect the other way counts as inactive or inconclusive.

What do the screens show for `CCCCCCC(O)C/C=C\CCCCCCCC(=O)O` (configuration not stated)?
GLP-1R agonist: 1%

Results for CC(C)N(C(C)C)S(=O)(=O)c1ccc(N2CCc3ccccc3C2)nc1 ?
GLP1R inv ag: 7.9µM*; TRPML1 agonist: 1; GLP1R cytotox: 0%; TRPML1 inh: 0; GLP-1R agonist: 18%

How did Cc1c(C(=O)Nc2cccc(C(F)(F)F)c2)oc2ccc3c(c12)C(=O)CC(C)(C)O3 do in these assays?
GLP1R inv ag: 4%; TRPML1 agonist: inconclusive; GLP1R cytotox: 1%; TRPML1 inh: 2; GLP-1R agonist: -1%

How did Nc1nc(Sc2ccc(C(F)(F)F)cc2[N+](=O)[O-])n[nH]1 do in these assays?
GLP1R inv ag: 8%; TRPML1 agonist: 4; GLP1R cytotox: 19%; TRPML1 inh: -9; GLP-1R agonist: 18%

Results for O=C(C=C(C(=O)c1ccccc1)c1ccccc1)c1ccccc1 ?
GLP1R inv ag: 8.9µM*; TRPML1 agonist: 3; GLP1R cytotox: -3%; TRPML1 inh: 19; GLP-1R agonist: 13%

How did CCOC(=O)C1CCC(CN(Cc2ccc(Cl)cc2)S(=O)(=O)c2cc(Cl)cc(Cl)c2)CC1 (configuration not stated) do in these assays?
GLP1R inv ag: -3%; TRPML1 agonist: 1; GLP1R cytotox: 23%; TRPML1 inh: -25

Results for CC(=O)N1CCc2cc(Br)cc(S(=O)(=O)N3CCC(C(=O)Nc4ccc(C(C)C)cc4)CC3)c21 ?
GLP1R inv ag: 2%; TRPML1 agonist: 4; GLP1R cytotox: 1%; TRPML1 inh: 1

How did COc1ccc(/C=C/C(=O)N(CC(C)C)CC(C)C)cc1Br do in these assays?
GLP1R inv ag: 11µM*; TRPML1 agonist: 3; GLP1R cytotox: -2%; TRPML1 inh: 12; GLP-1R agonist: 16%

How did CCN(CC)c1ccc(/C=C(\C#N)C(=O)c2ccc(Br)cc2)cc1 do in these assays?
GLP1R inv ag: 18%; TRPML1 agonist: 79*; GLP1R cytotox: 10%; TRPML1 inh: -5; GLP-1R agonist: -1%

How did CCN1C(=O)[C@H]2[C@@H](c3ccc(-c4cccc(Cl)c4)c(OC)c3)N[C@@](CC(C)C)(C(=O)OC)[C@H]2C1=O do in these assays?
GLP1R inv ag: 7.9µM*; TRPML1 agonist: 0; GLP1R cytotox: -2%; TRPML1 inh: 21; GLP-1R agonist: -6%

How did COc1ccccc1NC(=O)CCNS(=O)(=O)c1ccc2c(c1)CCCC(=O)N2 do in these assays?
GLP1R inv ag: -2%; TRPML1 agonist: 1; GLP1R cytotox: -13%; TRPML1 inh: -14; GLP-1R agonist: 25%

Results for CCN(CC)c1ccc(NC(=O)CN2CCN(c3ccc(F)cc3)CC2)cc1 ?
GLP1R inv ag: 10µM*; TRPML1 agonist: 1; GLP1R cytotox: -3%; TRPML1 inh: 10; GLP-1R agonist: -1%

What do the screens show for `O=C(Nc1ccc(Cl)cc1)c1cc(S(=O)(=O)N2CCCc3ccccc32)ccc1F`?
GLP1R inv ag: inconclusive; TRPML1 agonist: 2; GLP1R cytotox: 6%; TRPML1 inh: 44

What do the screens show for `CCOC(=O)c1ccccc1NC1c2ccccc2C(=O)N1c1cc(C)ccn1` (configuration not stated)?
GLP1R inv ag: 13µM*; TRPML1 agonist: 1; GLP1R cytotox: 15%; TRPML1 inh: 8; GLP-1R agonist: 3%

Results for NS(=O)(=O)c1ccc(NC(=O)c2cnn3c2NC(=C2CC2)C=C3C(F)F)cc1 ?
TRPML1 agonist: -1

How did O=C(Nc1ccccn1)C1(c2ccccc2)CCCC1 do in these assays?
GLP1R inv ag: inconclusive; TRPML1 agonist: 1; GLP1R cytotox: -15%; TRPML1 inh: 14; GLP-1R agonist: -12%

Source: PubChem
